Here are results for 63 compounds from PubChem BioAssay AID1745849 (National Center for Advancing Translational Sciences (NCATS), 2022).

Among all 2,100 compounds or so, about 320 (15%) were called active. Not shown: some 52% with an inconclusive outcome. Calls follow the shape of the dose curve; as a rule, active = well fitted cell-killing curve with a large enough effect; inconclusive = small, poorly fitted or top-dose-only effect, or effect the other way; inactive = flat fitted curve, though single readings scatter. Some of the results follow. Entries that show only a call come without a potency.
Potency is read from the fitted curve at half-maximal effect.

This assay can be described thus: Viability Counterscreen for CMV-Luciferase Assay of Inhibitors of ATXN expression. Also: nearly all actives have a fitted effect of over 55% in size. Particulars: HEK-293 CMV-luciferase cells viability, protease fluorescence, 24 h. Summed up:
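Fluorescence from cleaved Gly-Phe-AFC (25 uM final, 30 min, ex 405/em 540 nm) reported viability, and the luciferase signal of the same CMV-reporter HEK-293 wells was read 5 min after SteadyGlo addition. Dosing lasted 24 hr.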
Background: The purpose of a counterscreen is to sort out artefacts and off-target activity.
With `CCC(CC)C(=O)c1c[nH]c(C(=O)NCc2ccccn2)c1`, the Potency entry was “inactive”. Take `O=C(Nc1ccc(Cl)cc1)Nc1nc(-c2sccc2Br)cs1`: the Potency was 10 µM (active).

On to `Cc1ccc2nc3cc([N+](=O)[O-])cc([N+](=O)[O-])c3cc2c1`, for which the Potency was 11.2 µM (active). The value for `CC1CCN(C(=O)c2cc3nc(-c4ccccc4)cc(-c4ccccc4)n3n2)CC1` was “inactive”; that for `CC(N)c1csc(NC(=O)c2cc(C(C)(C)C)nn2Cc2ccccc2)n1` (stereo not drawn) was “inactive”. The value for `COc1cccc(/C=N/NC(=O)c2ccc(-c3ccccc3)cc2)c1O` was “inactive”. On to `Cc1cccc(CN2C(=O)/C(=C\c3ccc(C(=O)NCCN4CCOCC4)cc3)Sc3ccccc32)c1`, for which the Potency entry is “inactive”. As for `O=C(Nc1cccc2cccnc12)c1csc(COCCO)n1`, the Potency result was “inactive”. Turning to `COc1ccc(CNCCC(c2ccc(OC(C)C)cc2)c2ccccc2OC)cc1` (stereo not drawn), the Potency result is “inactive”. As to `Cn1c(SCc2ccc(C(C)(C)C)cc2)nnc1C1COc2ccccc2O1` (stereo not drawn), the Potency result is “inactive”.

For `CCCc1cc(NCc2ccccn2)n2nc(C)c(-c3ccccc3)c2n1`, the Potency entry was “inactive”. With `Cc1cc(OCC(=O)Nc2ccc(Br)cc2)cc2c1C(=O)CC(C)(C)O2` the entry was “inactive”; with `CC(C)CC(N)c1csc(NC(=O)Nc2ccccc2C(C)(C)C)n1` (stereo not drawn), “inactive”. In the case of `COc1ccc(CC2C(=O)NC(C)C(=O)N(C)C3Cc4ccc(cc4)Oc4cc(ccc4O)CC(C(=O)NC(C)C(=O)NC(C)C(=O)N2C)N(C)C3=O)cc1` (stereo not drawn), the Potency is 0.316 µM (active). In the case of `CS(=O)(=O)Nc1cccc(NC(=O)c2cccc3c(-c4cccc(C(N)=O)c4)coc23)c1`, the Potency was 17.8 µM (active). As for `CCN1CCN(C(=S)c2ccc(-c3ccccc3)cc2)CC1`, the Potency result is “inactive”. On to `O=C(NC1CCN(Cc2ccccc2)CC1)c1cccc(S(=O)(=O)Nc2ccc(SC(F)F)cc2)c1`, for which the Potency entry is “inactive”. On to `Cc1cc(C)c(C(O)c2ncc(-c3cccc4ccccc34)[nH]2)c(C)c1` (stereo not drawn), for which the Potency result is “inactive”. In the case of `O=[N+]([O-])c1cc(CN2CCN(c3ccccc3)CC2)c(O)c2ncccc12`, the Potency is 11.2 µM (active). `COc1ccc(CC(N)c2csc(NC(=O)c3cc(C(C)(C)C)nn3Cc3ccccc3)n2)cc1` (stereo not drawn): the Potency result was “inactive”. With `CCCCC(=O)NC(c1ccco1)c1cc(Cl)c2cccnc2c1O` (stereo not drawn), the Potency result was “inactive”. For the compound `Cc1ccc(OCCn2cc(/C=N/NC(=O)c3ccncc3)c3ccccc32)cc1`, the Potency entry was “inactive”. Consider `O=C(CN1C(=O)c2ccccc2S1(=O)=O)Nc1ncc(Cl)cc1Cl`, for which the Potency result was “inactive”. The value for `CCOC(=O)C1=CCN(S(=O)(=O)c2ccc(C)cc2)C1c1cccc(Cl)c1` (stereo not drawn) was “inactive”; that for `O=C(N/N=C/c1cc([N+](=O)[O-])ccc1O)c1c[nH]c2ccccc12` was 28.2 µM (active); that for `Cn1c(COc2ccc(Cl)cc2)nnc1SCc1ncc(-c2ccccc2)o1` was “inactive”. Take `Cc1cccc(/C=N/NC(=O)c2cccc(Cl)c2)n1`: the Potency entry was “inactive”. Regarding `CCCCNC(=NCc1cccc(C(F)(F)F)c1)Nc1ccccc1`, the Potency result is “inactive”.

Regarding `Fc1ccc2[nH]c3c(N4CCSCC4)ncnc3c2c1`, the Potency was 17.8 µM (active).

For `Cc1ccc2nc(N(CCCN(C)C)C(=O)c3ccc(S(=O)(=O)N4CCCCCC4)cc3)sc2c1`, the Potency entry is “inactive”. As to `C/C(=N\NC(=O)COc1cccc(C)c1)c1ccc2ccccc2c1O`, the Potency result is “inactive”. In the case of `Cc1cccc(OCCSc2nc3ncnc(N)c3[nH]2)c1`, the Potency result is “inactive”. With `O=C(c1ccco1)N1CCN(c2ncnc3scc(-c4cccs4)c23)CC1` the entry was “inactive”. Consider `COc1cc(C#Cc2c(-c3cncn3C)n(C)c3ccc(-c4cnc(N5CCOCC5)nc4)cc23)cc(OC)c1`, for which the Potency result is “inactive”.

For the compound `COc1ccc(S(=O)(=O)N(C)C)cc1NC(=O)C1CCN(c2ncnc3sc(C)c(C)c23)CC1`, the Potency result was “inactive”. As for `Cc1cc(C)cc(NC(=O)CCC(=O)Nc2cc(C)on2)c1`, the Potency result is “inactive”. Take `Cc1cc(SCC(=O)N/N=C/c2ccc(O)cc2O)nc2ccccc12`: the Potency was 12.6 µM (active). With `S=C(NCCCN1CCOCC1)N1CCN(c2nc(-c3ccccc3)cs2)CC1`, the Potency entry is “inactive”. For `CCOC(=O)N1CCN(S(=O)(=O)c2ccc(C(=O)NNc3nc4c(C)cc(C)cc4s3)cc2)CC1`, the Potency is 1.58 µM (active).

Consider `O=C(NNC(=O)C(c1ccccc1)c1ccccc1)c1ccccn1`, for which the Potency was 10 µM (active). With `C/C(=N\NC(=O)c1ccc(CN2CCc3ccccc3C2)cc1)c1ccccc1O`, the Potency result was “inactive”. The value for `COCC(C)n1c(C)cc(C(=O)COC(=O)c2cccn2C)c1C` (stereo not drawn) was “inactive”. As to `Cc1ccccc1NC(=O)CSc1n[nH]c(-c2ccccn2)n1`, the Potency was 20 µM (active). With `Cc1ccc(C(C)C)c(OCc2ccc(C(=O)N/N=C/c3cccc(O)c3O)cc2)c1` the figure was 3.98 µM (active); with `O=C(CSc1nc2ncc(Br)cc2[nH]1)Nc1ccccc1-c1ccccc1`, “inactive”; with `Cc1cc(OCC(=O)NC(C)c2ccccc2)ccc1[N+](=O)[O-]` (stereo not drawn), “inactive”. As for `O=C(Nc1nc(NC(=O)c2ccco2)n(-c2ccccc2)n1)c1ccccc1`, the Potency was 12.6 µM (active). Turning to `CCN1CC2=C(OC(N)=C(C#N)C2c2cccs2)/C(=C\c2cccs2)C1` (stereo not drawn), the Potency result was “inactive”.

For the compound `O=C(NC(=S)NCc1nc2ccccc2[nH]1)c1ccc(F)cc1`, the Potency result is “inactive”.

As to `COc1ccc(/C=C2\CN(Cc3ccccc3)C/C(=C\c3ccc(OC)c(O)c3)C2=O)cc1O`, the Potency was 10 µM (active). Consider `Cc1nn(C)c(C)c1NC(=O)CSc1nc(Cc2ccccc2)nc2c1cnn2-c1ccccc1`, for which the Potency entry is “inactive”. Regarding `NC(=O)CC(NC(=O)Cc1ccc(Br)cc1)c1ccc(NC2CCCC2)c([N+](=O)[O-])c1` (stereo not drawn), the Potency is 3.16 µM (active). Regarding `CN(CC(=O)Nc1cccc(F)c1)CC(=O)Nc1cccc2ccccc12`, the Potency entry is “inactive”.

Consider `Cc1ccc(S(=O)(=O)/N=C(\Sc2ccccc2)c2ccccc2)cc1`, for which the Potency is 15.8 µM (active).

As for `CN(C)CCCN(C(=O)c1ccc(S(=O)(=O)N(C)Cc2ccccc2)cc1)c1nc2cc3c(cc2s1)OCO3`, the Potency is 22.4 µM (active). `O=c1cnnc(N/N=C/c2ccccn2)[nH]1`: the Potency is 1.58 µM (active).

As to `O=C(c1c(F)cccc1F)N1CCCC(c2nc(-c3ccc(Cl)cc3)no2)C1` (stereo not drawn), the Potency result is “inactive”. With `Cc1ccnc(NC(c2ccccc2)c2ccc3cccnc3c2O)c1` (stereo not drawn), the Potency entry is “inactive”. As to `CCn1c(C)nc2cc(C(=O)N/N=C(\C)c3ccc(OC)cc3O)ccc21`, the Potency result was “inactive”. On to `COc1ccc(NS(=O)(=O)c2ccc(NC(=O)c3ccc(CN4CCOCC4)cc3)cc2)cc1`, for which the Potency result was “inactive”.

As to `CCCCCC(=O)N/N=C(\C)c1ccccn1`, the Potency result was “inactive”. `COc1cc(/C=N/Nc2ccc(Cl)c(C(=O)O)c2)ccc1OC(=O)c1ccco1`: the Potency result was “inactive”. For `CC(C)CC(=O)NC(=S)NNC(=O)c1ccc(NC(=O)C2CCCCC2)cc1`, the Potency entry was “inactive”.
